Experimental data from PubChem BioAssay AID1159580 (chemical genetic matrix, 2015).
Hit rate of the full screen: of about 5,500 compounds, about 2,000 (36%) were called active. Not shown: some 18% with an inconclusive outcome. Rule as the data show it: active = normalized growth mostly below about 0.91 (no sharp cut-off); inconclusive = no clear call, values can overlap the other calls; inactive = mostly above about 0.92. The list shows a part of the results.

Test: chemical genetic growth profiling, strain panel (AID 1159580);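 also: tested at 20 µM; growth read once vehicle control cultures reached saturation at 30 °C; 1 = growth at the plate median or of vehicle wells; lower values mean less growth of the strain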
Settings: growth OD

Measured: normalized growth

Cc1ccccc1N1C(=O)c2cc(S(N)(=O)=O)c(Cl)cc2NC1C (stereo not drawn)
inactive: S. cerevisiae deletion strains, locus YKL009W, strain mrt4, stronger effect = lower value 1.01 | S. cerevisiae deletion strains, locus YKL068W, stronger effect = lower value 0.982 | S. cerevisiae deletion strains, locus YKL085W, strain MDH1 (second series), stronger effect = lower value 1.03 | S. cerevisiae deletion strains, locus YKL085W, strain MDH1, stronger effect = lower value 1.03 | S. cerevisiae deletion strains, locus YKL160W, strain elf1, stronger effect = lower value 0.969 | S. cerevisiae deletion strains, locus YKL190W, strain CNB1, stronger effect = lower value 0.994 | S. cerevisiae deletion strains, locus YKR001C, strain vps1, stronger effect = lower value 0.988 | S. cerevisiae deletion strains, locus YKR026C, strain gcn3, stronger effect = lower value 0.94 | S. cerevisiae deletion strains, locus YKR091W, strain srl3, stronger effect = lower value 0.984 | S. cerevisiae deletion strains, locus YLL001W, strain dnm1, stronger effect = lower value 0.969 | S. cerevisiae deletion strains, locus YLL026W, stronger effect = lower value 1 | S. cerevisiae deletion strains, locus YLL041C, strain sdh2, stronger effect = lower value 0.988 | S. cerevisiae deletion strains, locus YLR027C, strain aat2, stronger effect = lower value 0.987 | S. cerevisiae deletion strains, locus YLR039C, strain RIC1, stronger effect = lower value 0.974 | S. cerevisiae deletion strains, locus YLR058C, strain SHM2, stronger effect = lower value 0.987 | S. cerevisiae deletion strains, locus YLR102C, strain apc9, stronger effect = lower value 0.989 | S. cerevisiae deletion strains, locus YLR113W, strain HOG1, stronger effect = lower value 0.985 | S. cerevisiae deletion strains, locus YLR221C, strain rsa3, stronger effect = lower value 0.986 | S. cerevisiae deletion strains, locus YLR258W, strain gsy2, stronger effect = lower value 0.969 | S. cerevisiae deletion strains, locus YLR262C, strain YPT6 (second series), stronger effect = lower value 0.96 | S. cerevisiae deletion strains, locus YLR262C, strain YPT6, stronger effect = lower value 1.01 | S. cerevisiae deletion strains, locus YLR268W, strain sec22, stronger effect = lower value 0.995 | S. cerevisiae deletion strains, locus YLR320W, strain mms22, stronger effect = lower value 1.04 | S. cerevisiae deletion strains, locus YLR330W, strain CHS5, stronger effect = lower value 0.99 | S. cerevisiae deletion strains, locus YLR342W, strain FKS1 (second series), stronger effect = lower value 0.971 | S. cerevisiae deletion strains, locus YLR342W, strain FKS1, stronger effect = lower value 0.983 | S. cerevisiae deletion strains, locus YLR357W, strain rsc2, stronger effect = lower value 0.949 | S. cerevisiae deletion strains, locus YLR370C, strain arc18, stronger effect = lower value 0.98 | S. cerevisiae deletion strains, locus YLR371W, strain rom2, stronger effect = lower value 0.993 | S. cerevisiae deletion strains, locus YLR384C, strain iki3, stronger effect = lower value 0.961 | S. cerevisiae deletion strains, locus YLR418C, strain cdc73, stronger effect = lower value 0.98 | S. cerevisiae deletion strains, locus YML016C, strain PPZ1, stronger effect = lower value 0.985 | S. cerevisiae deletion strains, locus YML032C, strain rad52, stronger effect = lower value 0.994 | S. cerevisiae deletion strains, locus YML120C, strain ndi1, stronger effect = lower value 1 | S. cerevisiae deletion strains, locus YML124C, strain tub3, stronger effect = lower value 0.978 | S. cerevisiae deletion strains, locus YMR058W, strain fet3, stronger effect = lower value 0.988 | S. cerevisiae deletion strains, locus YMR078C, strain ctf18, stronger effect = lower value 0.984 | S. cerevisiae deletion strains, locus YMR125W, strain sto1, stronger effect = lower value 0.921 | S. cerevisiae deletion strains, locus YMR129W, stronger effect = lower value 0.997 | S. cerevisiae deletion strains, locus YMR205C, strain PFK2, stronger effect = lower value 0.982 | S. cerevisiae deletion strains, locus YMR223W, strain ubp8, stronger effect = lower value 0.993 | S. cerevisiae deletion strains, locus YMR231W, strain pep5, stronger effect = lower value 0.974 | S. cerevisiae deletion strains, locus YMR263W, strain SAP30, stronger effect = lower value 1.01 | S. cerevisiae deletion strains, locus YMR307W, strain GAS1, stronger effect = lower value 0.888 | S. cerevisiae deletion strains, locus YNL067W, strain RPL9B, stronger effect = lower value 1.01 | S. cerevisiae deletion strains, locus YNL071W, strain lat1, stronger effect = lower value 1.01 | S. cerevisiae deletion strains, locus YNL128W, strain TEP1, stronger effect = lower value 0.97 | S. cerevisiae deletion strains, locus YNL183C, strain NPR1, stronger effect = lower value 0.93 | S. cerevisiae deletion strains, locus YNL209W, strain ssb2, stronger effect = lower value 0.994 | S. cerevisiae deletion strains, locus YNL233W, strain BNI4, stronger effect = lower value 1.01 | S. cerevisiae deletion strains, locus YNL248C, strain rpa49, stronger effect = lower value 0.909 | S. cerevisiae deletion strains, locus YNL250W, strain rad50, stronger effect = lower value 0.98 | S. cerevisiae deletion strains, locus YNL271C, strain bni1, stronger effect = lower value 0.983 | S. cerevisiae deletion strains, locus YNL298W, strain CLA4, stronger effect = lower value 0.996 | S. cerevisiae deletion strains, locus YNL307C, strain MCK1, stronger effect = lower value 0.996 | S. cerevisiae deletion strains, locus YNL322C, strain KRE1 (second series), stronger effect = lower value 0.98 | S. cerevisiae deletion strains, locus YNR049C, strain mso1, stronger effect = lower value 0.992 | S. cerevisiae deletion strains, locus YNR052C, strain pop2, stronger effect = lower value 0.995 | S. cerevisiae deletion strains, locus YOL006C, strain TOP1, stronger effect = lower value 0.997 | S. cerevisiae deletion strains, locus YOL012C, strain htz1 0.785 | S. cerevisiae deletion strains, locus YOL147C, strain pex11, stronger effect = lower value 0.987 | S. cerevisiae deletion strains, locus YOR001W, strain rrp6, stronger effect = lower value 0.957 | S. cerevisiae deletion strains, locus YOR061W, strain CKA2, stronger effect = lower value 0.993 | S. cerevisiae deletion strains, locus YOR069W, strain VPS5, stronger effect = lower value 0.986 | S. cerevisiae deletion strains, locus YOR070C, strain gyp1, stronger effect = lower value 0.999 | S. cerevisiae deletion strains, locus YOR080W, strain dia2, stronger effect = lower value 0.961 | S. cerevisiae deletion strains, locus YOR083W, strain WHI5, stronger effect = lower value 0.986 | S. cerevisiae deletion strains, locus YOR106W, strain vam3, stronger effect = lower value 0.957 | S. cerevisiae deletion strains, locus YOR136W, strain idh2, stronger effect = lower value 0.99 | S. cerevisiae deletion strains, locus YOR144C, strain elg1, stronger effect = lower value 0.987 | S. cerevisiae deletion strains, locus YOR184W, strain ser1, stronger effect = lower value 1.01 | S. cerevisiae deletion strains, locus YOR231W, strain MKK1, stronger effect = lower value 0.974 | S. cerevisiae deletion strains, locus YOR265W, strain rbl2, stronger effect = lower value 0.995 | S. cerevisiae deletion strains, locus YOR270C, strain vph1, stronger effect = lower value 0.938 | S. cerevisiae deletion strains, locus YOR290C, strain snf2, stronger effect = lower value 0.995 | S. cerevisiae deletion strains, locus YOR316C, strain cot1, stronger effect = lower value 0.983 | S. cerevisiae deletion strains, locus YPL051W, strain arl3, stronger effect = lower value 1.01 | S. cerevisiae deletion strains, locus YPL078C, strain atp4, stronger effect = lower value 0.957 | S. cerevisiae deletion strains, locus YPL106C, strain sse1, stronger effect = lower value 0.956 | S. cerevisiae deletion strains, locus YPL240C, strain hsp82, stronger effect = lower value 0.986 | S. cerevisiae deletion strains, locus YPL241C, strain CIN2, stronger effect = lower value 0.992 | S. cerevisiae deletion strains, locus YPL256C, strain CLN2, stronger effect = lower value 0.954 | S. cerevisiae deletion strains, locus YPR119W, strain clb2, stronger effect = lower value 0.987 | S. cerevisiae deletion strains, locus YPR141C, strain kar3, stronger effect = lower value 0.975 | S. cerevisiae deletion strains, locus YPR163C, strain tif3, stronger effect = lower value 0.981 | S. cerevisiae deletion strains, locus YPR167C, strain met16, stronger effect = lower value 0.992 | S. cerevisiae deletion strains, strain wtn01, stronger effect = lower value 0.991 | S. cerevisiae strains, strain wild type, stronger effect = lower value 0.943
